Data as given in PubChem BioAssay (Tox21).
Results filed as inconclusive are left out. Calls of active or inactive are those of the source. Unless noted, the call rests on the fitted dose curve.

How the values were obtained:
[1] = Nuclear factor erythroid 2-related factor 2/antioxidant responsive element (Nrf2/ARE) small molecule agonists: qHTS cell viability counter screen in human keratinocytes (AID 1919968; active means well fitted curve in the direction sought with a large enough effect in the repeat runs; an effect the other way counts as inactive or inconclusive; further: nearly all actives have a fitted effect of over 55% in size)
In short: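 HaCaT ARE reporter line, 1,500 cells/well; 5 h settle, 37 C/5% CO2; cpd in DMSO pinned; 23 h exposure; CellTiter-Fluor, 1 h; fluorescence.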

[2] = target: Gonadotropin-releasing hormone receptor (Homo sapiens) (UniProt P30968); assay: Human gonadotropin-releasing hormone receptor (GnRHR) small molecule agonists, calcium flux assay in GnRHR-HEK293 cells (AID 1920063); further: nearly all actives have a fitted effect of over 35% in size
Chain of Gonadotropin-releasing hormone receptor (Homo sapiens) (P30968 whole entry, looked up): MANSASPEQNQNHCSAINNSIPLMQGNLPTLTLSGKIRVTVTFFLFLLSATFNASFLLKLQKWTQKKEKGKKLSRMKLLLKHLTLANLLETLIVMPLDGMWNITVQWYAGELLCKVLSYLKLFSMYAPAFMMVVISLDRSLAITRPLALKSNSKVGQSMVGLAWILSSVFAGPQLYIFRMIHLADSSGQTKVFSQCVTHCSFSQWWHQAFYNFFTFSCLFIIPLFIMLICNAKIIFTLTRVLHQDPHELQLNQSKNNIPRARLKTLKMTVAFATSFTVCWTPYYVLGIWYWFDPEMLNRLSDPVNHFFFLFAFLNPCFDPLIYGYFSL
In short: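 GnRHR-HEK293, 1500 cells/well, 18 h 37 C/5% CO2; Ca dye 1 h 37 C; cpd pinned (DMSO), agonist mode; kinetic FL 480/540, 3 min, 1 s reads; 15 conc, n=3.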

[3] = target: KiSS-1 receptor (Homo sapiens) (UniProt Q969F8); assay: Human kisspeptin (KISS1R) small molecule agonists, calcium flux assay in KISS1R-HEK293 cells (AID 1920064; active means well fitted curve in the direction sought with a large enough effect in the repeat runs; an effect the other way counts as inactive or inconclusive)
Chain of KiSS-1 receptor (Homo sapiens) (Q969F8 whole entry, looked up): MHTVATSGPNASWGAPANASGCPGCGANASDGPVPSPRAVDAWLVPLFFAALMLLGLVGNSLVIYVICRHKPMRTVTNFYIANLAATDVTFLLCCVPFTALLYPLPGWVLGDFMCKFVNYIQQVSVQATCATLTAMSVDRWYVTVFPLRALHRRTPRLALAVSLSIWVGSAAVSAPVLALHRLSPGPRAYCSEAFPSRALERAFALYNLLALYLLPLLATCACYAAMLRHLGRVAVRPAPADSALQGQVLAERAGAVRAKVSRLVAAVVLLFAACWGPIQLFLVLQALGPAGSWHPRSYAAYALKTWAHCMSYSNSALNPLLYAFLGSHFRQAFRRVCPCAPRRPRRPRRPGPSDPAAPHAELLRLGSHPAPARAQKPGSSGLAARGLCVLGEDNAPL
In short: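 Stable human KISS1R HEK293 line; 18 h plating, 37 C/5% CO2; calcium dye 1 h 37 C; compound pin transfer; kinetic fluorescence Ex/Em 480/540, 3 min.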

[4] = G protein-coupled receptor (GPCR) small molecule agonists, calcium flux assay: HEK293 wild type cell line counter screen (AID 1920065)
In short: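 Kinetic fluorescence at Ex/Em 480/540, recorded every second over 3 min, served as the read-out after compound addition. Each compound was tested at 15 concentrations in triplicate on cells pre-loaded with calcium dye for 1 h.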

[5] = p53 small molecule agonists, cell-based qHTS assay with rat liver microsomes (AID 1963578)
In short: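 Metabolic activation by rat liver microsomes and NADPH, each 0.5 mg/mL final, added right after compounds to p53RE-bla reporter cells (4,000/well, plated 5 h earlier). 16 h at 37 C, then LiveBLAzer substrate for 2 h at room temperature in the dark; fluorescence read-out.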

[6] = p53 small molecule agonists, cell-based qHTS assay: qHTS cell viability counter screen (AID 1963581); further: nearly all actives have a fitted effect of over 45% in size
In short: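 HCT-116 p53RE-bla cells, 4,000/well, plated 5 h before compound pin transfer; 16 h at 37 C; bla substrate 2 h RT; then CellTiter-Glo, 30 min RT, luminescence.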

[7] = p53 small molecule agonists, cell-based qHTS assay (AID 1963582; active means well fitted activation curve with a large enough effect in the signal ratio in the repeat runs, not every such curve was filed as active; the % refers to the signal ratio)
In short: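 Reporter line: p53RE-bla. Pre-incubation 5 h, 37 C, 5% CO2; compound (DMSO, pin tool) 16 h, 37 C; B/G FRET substrate 2 h RT; fluorescence intensity read.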

[8] = target: 5-hydroxytryptamine receptor 2A (Homo sapiens) (UniProt P28223); assay: 5-hydroxytryptamine receptor 2A (HTR2A) small molecule antagonists, cell-based qHTS assay (AID 1963586); further: nearly all actives have a fitted effect of over 45% in size
Chain of 5-hydroxytryptamine receptor 2A (Homo sapiens) (P28223 whole entry, looked up): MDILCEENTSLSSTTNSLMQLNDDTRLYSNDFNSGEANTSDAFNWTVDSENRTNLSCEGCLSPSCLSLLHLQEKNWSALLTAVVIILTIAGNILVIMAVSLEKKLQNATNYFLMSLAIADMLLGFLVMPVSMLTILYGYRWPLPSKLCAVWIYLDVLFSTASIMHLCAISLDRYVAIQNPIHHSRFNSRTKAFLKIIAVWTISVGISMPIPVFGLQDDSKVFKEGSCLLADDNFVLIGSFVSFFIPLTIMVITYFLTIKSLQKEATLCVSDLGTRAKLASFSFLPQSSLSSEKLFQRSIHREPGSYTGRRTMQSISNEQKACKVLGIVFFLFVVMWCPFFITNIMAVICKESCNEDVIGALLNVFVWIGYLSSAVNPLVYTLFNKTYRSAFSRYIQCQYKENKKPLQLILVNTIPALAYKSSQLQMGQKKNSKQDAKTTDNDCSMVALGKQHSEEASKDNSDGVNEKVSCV
In short: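 Antagonist-mode intracellular calcium assay: DOI (4 nM) added after 5 min compound pre-incubation at room temperature to dye-loaded HTR2A-CHO cells. Fluorescence followed for 3 min, sampled every second.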

[9] = target: 5-hydroxytryptamine receptor 2A (Homo sapiens) (UniProt P28223); assay: 5-hydroxytryptamine receptor 2A (HTR2A) small molecule agonists, cell-based qHTS assay (AID 1963587); further: nearly all actives have a fitted effect of over 30% in size
In short: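 Kinetic calcium-flux fluorescence (2 min, 1 sec intervals) after compound addition in agonist mode. HTR2A-CHO cells were cultured 18 h, then dye-loaded 1 h at 37 C.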

[10] = target: Muscarinic acetylcholine receptor M1 (Homo sapiens) (UniProt P11229); assay: Cholinergic receptor muscarinic 1 (CHRM1) small molecule antagonists, cell-based qHTS assay (AID 1963588); further: nearly all actives have a fitted effect of over 40% in size
Chain of Muscarinic acetylcholine receptor M1 (Homo sapiens) (P11229 whole entry, looked up): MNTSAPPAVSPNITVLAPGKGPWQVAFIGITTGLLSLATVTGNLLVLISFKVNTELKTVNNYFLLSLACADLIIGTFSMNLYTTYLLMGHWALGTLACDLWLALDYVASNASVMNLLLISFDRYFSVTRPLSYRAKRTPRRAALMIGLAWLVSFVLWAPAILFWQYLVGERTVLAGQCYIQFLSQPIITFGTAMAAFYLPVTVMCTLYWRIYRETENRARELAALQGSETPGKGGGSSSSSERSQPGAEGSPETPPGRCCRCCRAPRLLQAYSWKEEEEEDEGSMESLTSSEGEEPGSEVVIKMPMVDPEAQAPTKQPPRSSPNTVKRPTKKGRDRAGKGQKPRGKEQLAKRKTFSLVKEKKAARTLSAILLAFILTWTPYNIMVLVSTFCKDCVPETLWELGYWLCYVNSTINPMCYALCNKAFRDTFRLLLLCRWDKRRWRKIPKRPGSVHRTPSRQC
In short: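 CHRM1-CHO calcium-flux assay, antagonist mode. Cells were seeded 18 h, dye-loaded 1 h at 37 C and given compound for 5 min at RT, then acetylcholine was added at 50nM. FDSS fluorescence was read 3 min; 15 concentrations, three runs.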

[11] = target: Muscarinic acetylcholine receptor M1 (Homo sapiens) (UniProt P11229); assay: Cholinergic receptor muscarinic 1 (CHRM1) small molecule agonists, cell-based qHTS assay (AID 1963589); further: nearly all actives have a fitted effect of over 35% in size
In short: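 Human M1 in stable CHO line; 18 h plating, 1 h dye load 37 C; cpd added (agonist mode); Ca2+ fluorescence kinetic read, 1 s intervals; 15 conc, 3 runs.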

[12] = cAMP Responsive Elements (CRE) small molecule antagonists, cell-based qHTS assay (AID 1963591; active means well fitted inhibition curve with a large enough effect in the signal ratio in the repeat runs, not every such curve was filed as active; the % refers to the signal ratio)
In short: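 Beta-lactamase reporter read by FRET substrate (LiveBLAzer B/G) after 2 h at room temperature. CRE-bla HEK293T cells had received compound plus 0.25 uM (final) NKH477 for 3 h at 37 °C.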

[13] = target: Beta-2 adrenergic receptor (Homo sapiens) (UniProt P07550); assay: Adrenergic beta2 receptor (ADRB2) small molecule antagonists, cell-based qHTS assay (AID 1963592); further: series mostly up to about 92 µM; nearly all actives have a fitted effect of over 50% in size
Chain of Beta-2 adrenergic receptor (Homo sapiens) (P07550 whole entry, looked up): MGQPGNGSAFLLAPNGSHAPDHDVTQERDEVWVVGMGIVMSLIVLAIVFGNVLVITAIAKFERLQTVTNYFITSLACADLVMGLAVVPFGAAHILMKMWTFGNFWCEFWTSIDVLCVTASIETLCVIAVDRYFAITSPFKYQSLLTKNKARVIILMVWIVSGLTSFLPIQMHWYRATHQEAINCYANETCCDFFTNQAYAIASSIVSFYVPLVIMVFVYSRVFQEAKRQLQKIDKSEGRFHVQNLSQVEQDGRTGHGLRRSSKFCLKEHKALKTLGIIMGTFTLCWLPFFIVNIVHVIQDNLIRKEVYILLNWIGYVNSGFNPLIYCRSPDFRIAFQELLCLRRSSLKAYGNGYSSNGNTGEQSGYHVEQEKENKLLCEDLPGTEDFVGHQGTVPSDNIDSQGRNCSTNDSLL
In short: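 Cells (CHO, stable ADRB2 overexpression) incubated 18-20hr at 37C; compounds added from DMSO; agonist mix (1nM isoproterenol, 100uM IBMX, 25uM Ro-20-1724) added; 0.5hr RT; d2-cAMP and anti-cAMP-cryptate added; 1hr RT; 665/615 nm read.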

[14] = target: Beta-2 adrenergic receptor (Homo sapiens) (UniProt P07550); assay: Adrenergic beta2 receptor (ADRB2) small molecule agonists, cell-based qHTS assay (AID 1963593);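 further: CHO cells stably overexpressing human ADRB2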
In short: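 CHO cells stably over-expressing ADRB2 were plated overnight at 37C, then dosed with compounds plus a stimulation mix containing 100uM IBMX and 25uM Ro-20-1724 for 0.5hr at room temperature. cAMP was measured by HTRF competition, 1hr.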

[15] = target: D(2) dopamine receptor (Homo sapiens) (UniProt P14416); assay: Dopamine D2 receptor (DRD2) small molecule agonists, cell-based qHTS assay (AID 1963594); further: nearly all actives have a fitted effect of over 35% in size
Chain of D(2) dopamine receptor (Homo sapiens) (P14416 whole entry, looked up): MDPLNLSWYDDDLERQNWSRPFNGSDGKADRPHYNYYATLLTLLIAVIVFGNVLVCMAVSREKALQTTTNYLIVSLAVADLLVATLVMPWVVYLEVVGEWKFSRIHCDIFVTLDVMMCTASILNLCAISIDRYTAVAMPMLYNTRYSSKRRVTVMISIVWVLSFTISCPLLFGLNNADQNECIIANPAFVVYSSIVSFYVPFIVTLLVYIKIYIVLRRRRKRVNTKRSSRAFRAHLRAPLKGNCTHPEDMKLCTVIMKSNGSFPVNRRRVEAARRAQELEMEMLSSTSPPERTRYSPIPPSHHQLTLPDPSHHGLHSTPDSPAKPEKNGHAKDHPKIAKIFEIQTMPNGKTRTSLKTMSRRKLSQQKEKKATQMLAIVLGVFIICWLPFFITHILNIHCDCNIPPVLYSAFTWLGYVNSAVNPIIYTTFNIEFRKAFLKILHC
In short: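 cAMP accumulation in DRD2-HEK293 cells measured by HTRF after 1 h detection; compounds added 10 min before NKH477 (200nM […]) forskolin-analogue stimulation, 30 min at room temperature, with Ro20-1724 present at 0.1 mM final.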

[16] = target: D(2) dopamine receptor (Homo sapiens) (UniProt P14416); assay: Dopamine D2 receptor (DRD2) small molecule antagonists, cell-based qHTS assay (AID 1963595; active means well fitted inhibition curve with a large enough effect in the signal ratio in the repeat runs, with a control signal flat; the % refers to the signal ratio)
In short: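 HEK293 cells stably expressing DRD2, preincubated with 0.1 mM Ro20-1724 and compounds 10 min, were stimulated with 200 nM NKH477 plus 12 nM quinpirole for 30 min at room temperature; cAMP measured by HTRF (665/620 nm).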

[17] = p53 small molecule agonists, cell-based qHTS assay with human liver microsomes: qHTS cell viability counter screen (AID 1963579); further: nearly all actives have a fitted effect of over 45% in size
In short: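 Metabolic activation used human liver microsomes and NADPH, both 0.5 mg/mL final, over 16 hours at 37 C on p53RE-bla cells (4,000/well). Cytotoxicity measured by CellTiter-Glo luminescence, 30 min at room temperature.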

[18] = p53 small molecule agonists, cell-based qHTS assay with rat liver microsomes: qHTS cell viability counter screen (AID 1963580); further: nearly all actives have a fitted effect of over 45% in size
In short: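 HCT-116 p53RE-bla, 4,000 cells/well, 5 h pre-incubation; cpd + rat liver microsomes 0.5 mg/mL + NADPH 0.5 mg/mL (final); 16 h, 37 C; CellTiter-Glo, 30 min RT; luminescence.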

[19] = cAMP Responsive Elements (CRE) small molecule agonists, cell-based qHTS assay (AID 1963590)
In short: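 HEK 293T CRE-bla, 2,000 cells/well, 18 h preincubation 37 C/5% CO2; cpds (DMSO) pinned, 3 h; LiveBLAzer B/G FRET substrate, 2 h RT.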

Measured: Potency

C[C@H]1[C@@H]2Cc3ccc(O)cc3[C@@]1(C)CCN2C
inactive: [1] | [2] | [3] | [4] | [5] | [6] | [7] | [8] | [9] | [10] | [11] | [12] | [13] | [14] | [15] | [16]

ClCc1ccccc1Cl
inactive: [1] | [2] | [3] | [4] | [17] | [18] | [6] | [8] | [10] | [11] | [19] | [12] | [13] | [14] | [15]

O=C(Nc1ccccc1)Nc1cnns1
inactive: [1] | [2] | [3] | [4] | [5] | [17] | [6] | [7] | [8] | [9] | [10] | [11] | [12] | [13] | [14] | [15] | [16]

CCOP(O)OCC
inactive: [1] | [2] | [3] | [4] | [17] | [18] | [6] | [8] | [9] | [10] | [11] | [19] | [12] | [13] | [14] | [15] | [16]

O=C(O)COc1ccc(Cl)cc1
inactive: [1] | [2] | [3] | [4] | [5] | [17] | [18] | [6] | [7] | [9] | [10] | [11] | [13] | [14] | [15] | [16]

Clc1ccc(-c2ccccc2)cc1
inactive: [1] | [2] | [3] | [4] | [5] | [18] | [6] | [7] | [8] | [9] | [10] | [11] | [19] | [12] | [13] | [15] | [16]

C=CC(=O)OCC(C)O (centres undefined)
inactive: [1] | [2] | [3] | [4] | [17] | [18] | [6] | [8] | [9] | [10] | [11] | [19] | [12] | [13] | [15]

Cc1ncsc1CCCl
inactive: [1] | [2] | [3] | [4] | [17] | [18] | [6] | [8] | [9] | [10] | [11] | [19] | [12] | [14] | [15] | [16]
